{"source": "PubChem BioAssay (EPA / NIEHS)", "note": "Records with an inconclusive call do not appear. Calls of active or inactive are those of the source. How the source made its calls: active means hit-call score of the fitted dose curve at least 0.9, where 1 is the maximum; inconclusive means response in the unintended direction; inactive means score below 0.9.", "data": [{"experiment": "ATG_M_61_XSP1: Attagene TRANS-FACTORIAL Multi-Species (XSP1) HepG2 Assay for M61 Transcription Factor (Internal Marker) (AID 2283797)", "experimental": "ATG_XSP1_multi-species_TRANS is a cell-based, multiplexed assay created by modifying the existing Attagene TRANS-FACTORIAL system to include a panel of nuclear receptors from some or all the following species: human (Homo sapiens), mouse (Mus musculus), frog (Xenopus laevis), zebrafish (Danio rerio), chicken (Gallus gallus), and turtle (Chrysemys picta). The ECOTOX-FACTORIAL format uses HepG2, a human liver cell line, with measurements taken at 24 hours after chemical dosing in a 24-well plate. Xsp1 included 3 nM 6-alpha-fluorotestosterone to partially stimulate the androgen receptor.ATG_M_61_XSP1 is one of 29 assay components measured or calculated from the ATG_XSP1_multi-species_TRANS assay. It is designed to make measurements of mRNA induction, a form of inducible reporter, as detected with fluorescence intensity signals by Reverse transcription polymerase chain reaction (RT-PCR) and Capillary electrophoresis technology.This assay endpoint, ATG_M_61_XSP1, was analyzed in the positive analysis fitting direction relative to DMSO as the negative control and baseline of activity. Using a type of inducible reporter, measures of mRNA for gain-of-signal activity can be used to understand the background control at the transcription factor-level as they relate to the gene. Furthermore, this assay endpoint can be referred to as a secondary readout, because this assay has produced multiple assay endpoints where this one serves a background control function. To generalize the intended target to other relatable targets, this assay endpoint is annotated to the background measurement intended target family, where the subfamily is internal marker.\nHuman liver HepG2 cells are transiently transfected with multiple reporter transcription units (MRTUs) in 6-well plates using FuGene 6 reagent (Roche; 3 ml FuGene/1 mg DNA). The MRTU constructs are regulated by a cis-regulating element (promoter). […] A major difference between the CIS and TRANS system is that in CIS activities of endogenous TFs are measured, whereas the TRANS assay evaluates changes in activities of exogenous, chimeric NR-Gal4 proteins. […] At the end of 24 hour incubation, total RNA was isolated using TriZol reagent (Invitrogen). The isolated RNA is then reverse-transcribed using oligo(dT) primer and Mo-MLV reverse transcriptase (Invitrogen) with DNAse I (Ambion) treatment for 30 min. The one-tenth of the produced cDNA was amplified by PCR using Taq DNA polymerase (Invitrogen) and two reporter sequence-specific primers. The PCR products were fluorescently labeled by primer extension with 6-arboxyfluorescein (6-FAM) 5'-labeled reporter sequence-specific primer (2 min at 95 C, 20 s at 68 C and 10 min at 72 C) and these products were digested with 5U of HpaI (New England Biolabs) for 2h at 37 C. The fragments were purified using Qiaquick PCR columns (Qiagen), analyzed on an ABI 3130xL genetic analyzer (Applied Biosystems) with peak positions identified by using a set of X-rhodamine (ROX)-labeled MapMarker1000 molecular weight standards (BioVentures). The raw capillary electrophoresis data was processed using Attagraph software (Attagene).", "values": [{"smiles": "CCOP(=S)(OCC)SCn1c(=O)oc2cc(Cl)ccc21", "outcome": "inactive"}, {"smiles": "CCCCC(CC)COC(=O)c1ccccc1C(=O)OCC(CC)CCCC", "note": "(stereo not drawn)", "outcome": "inactive"}, {"smiles": "COP(=S)(OC)Oc1nc(Cl)c(Cl)cc1Cl", "outcome": "inactive"}, {"smiles": "C#CCOS(=O)OC1CCCCC1Oc1ccc(C(C)(C)C)cc1", "note": "(stereo not drawn)", "outcome": "inactive"}, {"smiles": "CO/C=C(/C(=O)OC)c1ccccc1Oc1cc(Oc2ccccc2C#N)ncn1", "outcome": "inactive"}, {"smiles": "CON(C)C(=O)Nc1ccc(Cl)c(Cl)c1", "outcome": "inactive"}, {"smiles": "COC(=O)N(OC)c1ccccc1COc1ccn(-c2ccc(Cl)cc2)n1", "outcome": "inactive"}, {"smiles": "CCCN(CCC)c1c([N+](=O)[O-])cc(S(N)(=O)=O)cc1[N+](=O)[O-]", "outcome": "inactive"}, {"smiles": "CCCCNC(=O)OCC#CI", "outcome": "inactive"}, {"smiles": "COc1ccc(C(c2ccc(OC)cc2)C(Cl)(Cl)Cl)cc1", "outcome": "inactive"}, {"smiles": "CC(C)(C)c1ccc(CSc2cnn(C(C)(C)C)c(=O)c2Cl)cc1", "outcome": "inactive"}, {"smiles": "C=CC1(C)OC(=O)N(c2cc(Cl)cc(Cl)c2)C1=O", "note": "(stereo not drawn)", "outcome": "inactive"}, {"smiles": "CC(C)Oc1cc(-n2nc(C(C)(C)C)oc2=O)c(Cl)cc1Cl", "outcome": "inactive"}]}]}
